Calls of active or inactive are those of the source. Rule for the calls: active = hit-call score of the fitted dose curve at least 0.9, where 1 is the maximum; inactive = score below 0.9.
How the values were obtained:
[1] = read-out: Interferon-gamma inducible Protein 10 (IP10), CXCL10 (gene 3627); test: BSK_hDFCGF_IP10: BioMAP Diversity Plus: hDFCGF Assay for Interferon-gamma inducible Protein 10 (IP10) Biomarker Activity (AID 2283053); details: primary human foreskin fibroblasts; actives raise or lower the signal
Summary of the method: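 Human foreskin fibroblast primary cells (hDFCGF system) were dosed with chemical and assayed at 24 h; IP-10 measured by ELISA. Activity fitted bidirectionally relative to DMSO negative control as baseline.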

[2] = read-out: Urokinase-type plasminogen activator receptor (uPAR), PLAUR (gene 5329); test: BSK_CASM3C_uPAR: BioMAP Diversity Plus: CASM3C Assay for Urokinase-type plasminogen activator receptor (uPAR) Biomarker Activity (AID 2283054); details: primary human coronary artery smooth muscle cells; actives raise or lower the signal;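 note: cell-surface uPAR protein level quantified by ELISA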
[3] = read-out: Vascular cell adhesion molecule 1 (VCAM1), VCAM1 (gene 7412); test: BSK_CASM3C_VCAM1: BioMAP Diversity Plus: CASM3C Assay for Vascular cell adhesion molecule 1 (VCAM1) Biomarker Activity (AID 2283055); details: primary human coronary artery smooth muscle cells; actives raise or lower the signal;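 note: VCAM-1 protein level quantified by ELISA on the cells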
[4] = read-out: Collagen III, COL3A1 (gene 1281); test: BSK_hDFCGF_CollagenIII: BioMAP Diversity Plus: hDFCGF Assay for Collagen III Biomarker Activity (AID 2283056); details: primary human foreskin fibroblasts; actives raise or lower the signal
Summary of the method: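 Response relative to DMSO, fitted in both directions, reflects ELISA-measured collagen III in human primary skin fibroblasts 24 h after compound addition.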

[5] = read-out: Epidermal growth factor receptor (EGFR), EGFR (gene 1956); test: BSK_hDFCGF_EGFR: BioMAP Diversity Plus: hDFCGF Assay for Epidermal growth factor receptor (EGFR) Biomarker Activity (AID 2283057); details: primary human foreskin fibroblasts; actives raise or lower the signal
Summary of the method: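 Primary human foreskin fibroblasts were exposed to compound for 24 h, after which cell-surface EGFR was quantified by ELISA. Activity was fitted bidirectionally against the DMSO negative control as baseline.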

[6] = read-out: Interleukin-8 (IL8), CXCL8 (gene 3576); test: BSK_hDFCGF_IL8: BioMAP Diversity Plus: hDFCGF Assay for Interleukin-8 (IL8) Biomarker Activity (AID 2283058); details: primary human foreskin fibroblasts; actives raise or lower the signal
Summary of the method: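 Fibroblast monolayers (human foreskin, hDFCGF) received test chemical for 24 h before ELISA detection of IL-8; either increases or decreases relative to DMSO count as activity.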

[7] = BSK_hDFCGF_Proliferation: Cell Proliferation Assessment in the BioMAP Diversity Plus: hDFCGF Assay (AID 2283059); details: primary human foreskin fibroblasts;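 note: curves fitted for both rise and fall of signal versus DMSO baseline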
Summary of the method: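 This proliferation readout used SRB total-protein staining of human foreskin fibroblasts […], normalized to DMSO with bidirectional curve fitting.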

[8] = read-out: Macrophage colony-stimulating factor (MCSF), CSF1 (gene 1435); test: BSK_hDFCGF_MCSF: BioMAP Diversity Plus: hDFCGF Assay for Macrophage colony-stimulating factor (MCSF) Biomarker Activity (AID 2283060); details: primary human foreskin fibroblasts; actives raise or lower the signal
Summary of the method: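 fibroblasts (human foreskin, primary), 24 h post-dose; M-CSF by ELISA; bidirectional fit, DMSO = baseline.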

[9] = BSK_hDFCGF_SRB: Viability Assessment in the BioMAP Diversity Plus: hDFCGF Assay (AID 2283061); details: primary human foreskin fibroblasts;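 note: cells exposed to compound for 24 h before the read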
Summary of the method: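 SRB-based viability read on primary human skin fibroblasts at 24 h: TCA fixation, 0.1% dye, 560 nm. Gain or loss of signal is fitted against the DMSO negative control.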

[10] = read-out: TIMP metallopeptidase inhibitor 1 (TIMP1), TIMP1 (gene 7076); test: BSK_hDFCGF_TIMP1: BioMAP Diversity Plus: hDFCGF Assay for TIMP metallopeptidase inhibitor 1 (TIMP1) Biomarker Activity (AID 2283062); details: primary human foreskin fibroblasts; actives raise or lower the signal
Summary of the method: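 Bidirectional curve fitting against DMSO baseline yielded this endpoint, based on ELISA detection of TIMP-1 in primary human foreskin fibroblasts exposed to compound for 24 h.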

Measured: AC50

CCN(CC)C(=O)C(Cl)=C(C)OP(=O)(OC)OC
inactive: all assays above

CC(C=O)Cc1ccc2c(c1)OCO2 (configuration not stated)
inactive: all assays above

CCCCCCCCCCCCN(C)C
inactive: all assays above

CC(C)(COCC1CO1)COCC1CO1 (configuration not stated)
active: [7] 20 µM
inactive: all other assays above

O=C(Cc1ccccc1)OCCc1ccccc1
inactive: all assays above

Cc1c([N+](=O)[O-])c(C)c([N+](=O)[O-])c(C(C)(C)C)c1[N+](=O)[O-]
active: [7] 31.4 µM
inactive: all other assays above

[Cl][Sn]([c]1ccccc1)([c]1ccccc1)[c]1ccccc1
active: [1] 0.0861 µM | [2] 0.351 µM | [3] 0.396 µM | [4] 0.5 µM | [6] 0.123 µM | [7] 0.0542 µM | [8] 0.166 µM | [9] 0.233 µM | [10] 0.158 µM
inactive: [5]

Cc1ccccc1OP(=O)(Oc1ccccc1)Oc1ccccc1
active: [1] 19 µM | [4] 2.84 µM | [7] 20 µM | [8] 10.5 µM | [9] 29.2 µM | [10] 14.5 µM
inactive: [2] | [3] | [5] | [6]

CCC(C)(C#N)N=NC(C)(C#N)CC (configuration not stated)
inactive: all assays above

Cc1ccc2nc3sc(=O)sc3nc2c1
active: [2] 2.14 µM | [7] 5 µM
inactive: all other assays above

CCOP(=S)(OCC)OP(=S)(OCC)OCC
active: [1] 29.6 µM | [3] 20 µM | [7] 23.2 µM
inactive: all other assays above

C=CC(Cl)CCl (configuration not stated)
active: [3] 0.921 µM | [7] 20.4 µM
inactive: all other assays above

CCOP(=O)(OCC)SCCSCC
inactive: all assays above

CCCCN(CCCC)C(=S)[S-].CCCCN(CCCC)C(=S)[S-].[Ni+2]
inactive: all assays above

Oc1c(Br)cc(Br)cc1Br
active: [4] 12.1 µM
not listed: [7]
inactive: all other assays above

O=[N+]([O-])c1ccc(Nc2ccccc2)cc1
inactive: all assays above

CCOC(=O)C(SP(=S)(OC)OC)c1ccccc1 (configuration not stated)
active: [3] 20 µM | [4] 10.2 µM | [7] 26.4 µM | [8] 7.09 µM
inactive: all other assays above

CCCCCCCCCCCCc1cccc(S(=O)(=O)O)c1
inactive: [2] | [3]
active: [1] 12.7 µM | [4] 16.2 µM | [5] 11.8 µM | [7] 8.86 µM | [8] 12.5 µM | [9] 18.1 µM | [10] 30.1 µM

O=C(CCl)NCO
not listed: [9]
inactive: all other assays above

Cc1cccc(OP(=O)(Oc2cccc(C)c2)Oc2cccc(C)c2)c1
active: [8] 4.78 µM
inactive: all other assays above

Oc1c(Cl)cc(Cl)cc1Cl
inactive: all assays above

O=C1C=CC(=O)c2ccccc21
active: [1] 1.55 µM | [2] 4.99 µM | [3] 3.84 µM | [4] 1.27 µM | [7] 0.905 µM | [8] 1.17 µM | [9] 1.63 µM | [10] 2.41 µM
inactive: [5] | [6]

O=C(N[C@H]1CN2CCC1CC2)c1ccc2c(c1)OCCO2
inactive: all assays above

O=S(=O)(c1ccc(Cl)cc1)c1cc(Cl)c(Cl)cc1Cl
active: [2] 20 µM | [3] 0.016 µM | [4] 3.97 µM | [7] 20 µM
inactive: all other assays above

OCCN(CCO)CCO
inactive: all assays above

CC(C)O.CC(C)O.OCCN(CCO)CCO.OCCN(CCO)CCO.[Ti]
active: [1] 30.9 µM | [8] 20 µM
inactive: all other assays above

C[C@]12CC[C@@H](O)C[C@@H]1CC[C@@H]1[C@@H]2CC[C@]2(C)C(=O)CC[C@@H]12
inactive: all assays above

CC(C)=CC1C(C(=O)OCc2cccc(Oc3ccccc3)c2)C1(C)C (configuration not stated)
active: [4] 7.5 µM | [7] 20 µM | [8] 7.43 µM | [9] 12.4 µM | [10] 12.5 µM
inactive: [1] | [2] | [3] | [5] | [6]

Cc1cc(C(C)(C)c2ccc(O)c(C)c2)ccc1O
active: [2] 17.1 µM | [3] 13.9 µM | [4] 15.6 µM | [7] 13.9 µM | [8] 15.3 µM | [9] 16.1 µM
inactive: [1] | [5] | [6] | [10]

Nc1c(Oc2ccccc2)cc(O)c2c1C(=O)c1ccccc1C2=O
active: [1] 17 µM | [8] 10 µM
inactive: all other assays above

Cc1cc(Cl)ccc1OC(C)C(=O)O (configuration not stated)
inactive: all assays above

N#Cc1cccnc1
inactive: all assays above

Oc1cc(Cl)c(Cl)cc1Cl
active: [1] 20 µM | [4] 27.7 µM | [7] 15.2 µM | [9] 31.8 µM
inactive: all other assays above

Cc1cc(C)cc(C)c1
inactive: all assays above

Reference: PubChem BioAssay (EPA / NIEHS)
